Source: PubChem
This is a sample that favours compounds with a hit; in the whole collection about 2.3% have one here.
M1 PAM parental = nonselective calcium activators in parental CHO-K1 cells, primary screen, counter-screen for M1 PAM project, cell-based, Fluo-8 calcium fluorescence, full deck, 1536-well | ATP EC20; 0% at ATP EC20, 100% at ATP max | AID 602247, 2012 | actives 0.02% (n = 360,000) | activation, % at 3 µM;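 active means activation above the run cutoff, the mean activation of all test compounds plus 3 SD, cut at about 40% in these data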;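 further: peak over basal fluorescence ratio in a 140 s read after ATP addition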
M1 ag = human M1 muscarinic receptor agonists, primary screen, Fluo-8 calcium fluorescence, CHO-K1 cells, HTS; CHO-K1 hM1, agonist mode; 0% DMSO, 100% acetylcholine EC100; activation, % at 3 µM; actives 0.33% (n = 360,000); AID 588814, 2011;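 active means activation above the run's mean compound activation plus 3 SD, cut at about 16% in these data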;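 further: peak over basal fluorescence ratio within a 140 s kinetic read after compound addition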
Target sequence (P11229 whole entry, looked up): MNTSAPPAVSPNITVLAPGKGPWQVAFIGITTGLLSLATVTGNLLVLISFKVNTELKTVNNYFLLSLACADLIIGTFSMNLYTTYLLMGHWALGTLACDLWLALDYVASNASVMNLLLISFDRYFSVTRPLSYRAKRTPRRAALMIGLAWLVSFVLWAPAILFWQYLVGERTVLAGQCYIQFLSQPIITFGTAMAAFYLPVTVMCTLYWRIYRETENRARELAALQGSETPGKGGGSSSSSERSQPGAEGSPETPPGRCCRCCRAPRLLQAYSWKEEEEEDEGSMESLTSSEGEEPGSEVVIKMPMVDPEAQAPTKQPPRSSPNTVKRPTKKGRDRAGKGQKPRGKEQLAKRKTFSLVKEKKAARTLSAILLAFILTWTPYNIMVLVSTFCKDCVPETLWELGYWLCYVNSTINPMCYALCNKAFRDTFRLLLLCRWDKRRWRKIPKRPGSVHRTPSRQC
CHO-K1 Ca ag = counter-screen for M1 agonists: effect in parental CHO-K1 cells. Fluo-8 calcium fluorescence; scaled to maximal ATP response, vehicle zero. activation, % at 3 µM. actives 0.48% (n = 360,000). AID 602248, 2012; in the data active means activation above about 15%;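 further: untransfected CHO-K1 host cells lacking M1 receptor as counterscreen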
CHRM1 antagonist = human M1 muscarinic receptor antagonists, primary screen, CHO-K1 cells, Fluo-8 calcium fluorescence, 1536-well; inhibition, % at 3 µM; CHO-K1 hM1, ACh EC80 antagonist; actives 1.3% (n = 360,000);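 active means percent inhibition above its own plate's cutoff, namely the mean of that plate's compound wells plus 3 SD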;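 further: peak over basal fluorescence ratio during 140 s after agonist addition; 0% = ACh EC80 plus DMSO and 100% = DMSO alone without agonist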
M1 PAM = human M1 muscarinic receptor positive allosteric modulators, primary screen, CHO-K1 cells, Fluo-8 calcium fluorescence, 1536-well; CHO-K1 hM1, ACh EC20; 0% = ACh EC20, 100% = maximal ACh; activation, % at 3 µM; actives 0.088% (n = 360,000); AID 588819, 2011; in the data active means activation above about 19%, passing the limit was not always enough
CHO-K1 Ca antag = M1 antagonist counterscreen hit in parental CHO-K1 cells; AID 602250; inhibition, % at 3 µM; ATP-induced calcium, Fluo-8 fluorescence; actives 0.6% (n = 360,000);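 active means inhibition above a per-plate cutoff, the plate's mean sample inhibition plus 3 SD, cut at about 24% in these data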;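 further: 0% = DMSO plus EC80 ATP and 100% = DMSO alone without ATP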
The depositor's hits bear a star.

SMILES	M1 PAM parental	M1 ag	CHO-K1 Ca ag	CHRM1 antagonist	M1 PAM	CHO-K1 Ca antag
CN(C)C(CNC(=O)c1cccc(NS(=O)(=O)c2ccc(Br)cc2)c1)c1ccco1 (stereo not given)	1	-7	1	70*	-26	3
NC(=O)c1nsc(C(=O)N(c2ccccc2)C(C(=O)NCc2ccc(F)cc2)c2ccc(O)cc2)c1N (stereo not given)	-2	-1	10	27*	-9	10
CC1CCC(NC(=O)COc2ccc(C(=O)c3ccccc3)cc2)CC1 (stereo not given)	-1	-2	2	-17	10	4
Cc1nnc(NC(=O)CCC(=O)NC2CCCCCCC2)s1	10	-4	0	-10	9	-14
Cc1ccc(C(=O)N2CCN(S(=O)(=O)c3ccccc3)CC2)cc1	-5	-6	-1	31*	-9	7
Nc1ccn([C@@H]2O[C@H](C(=O)N3CCSC3)[C@@H](O)[C@H]2O)c(=O)n1	-8	-2	0	-12	3	-5
COc1ccc(CN(Cc2ccccn2)S(=O)(=O)c2ccc(-n3cnnn3)cc2)cc1	-5	-3	1	-12	-5	40*
O=C1Nc2ccc(Cl)cc2C(=O)C1(F)c1ccccc1 (stereo not given)	15	-3	17*	-1	4	1
O=C(NCc1cccc(Cl)c1)c1cc(COc2ccc3ncccc3c2)on1	-2	-3	12	28	-10	7
CCOc1ccccc1/C=N/NC(=O)c1cccc(S(=O)(=O)N(CC)CC)c1	15	-5	3	0	-3	-10
O=C(NCc1ccco1)C(=O)NCC1OCCN1S(=O)(=O)c1ccc(F)cc1 (stereo not given)	1	-4	0	14	-9	5
Cc1nnc(NC(=O)c2ccc3ccccc3n2)s1	13	-2	20*	20	-1	5
Cc1nnc(NC(=O)C2c3ccccc3Oc3ccccc32)s1	2	-5	1	15	-11	4
Cc1ccc2nc(SCc3nc4ccccc4c(=O)[nH]3)[nH]c2c1	-16	-6	1	-8	4	29*
O=C(/C=C/c1ccc(F)cc1)NC(=S)NNC(=O)[C@H]1C[C@@H]1c1ccccc1	1	49*	40*	18	-16	-2
Cc1ccc2c(c1)nnn2C1CCN(S(=O)(=O)c2cccc(S(=O)(=O)N(C)C)c2)CC1	3	3	12	37*	-12	5
O=C(Oc1ccccc1N1CCOCC1)c1ccccc1	17	-3	1	-11	5	-3
CN(C)C(=O)/C(=C/c1ccc(-c2cccc([N+](=O)[O-])c2)o1)NC(=O)c1ccccc1	-4	6	22*	-7	7	4
N#CC1C(=O)NC(=O)CC12CCCCC2 (stereo not given)	16	-2	1	-20	7	-11
CC(C)c1ccc(Nc2n[nH]c(=S)s2)cc1	-5	-2	1	7	-2	28*
NC(=O)c1ccsc1NC(=O)CSc1ccccc1F	15	4	5	-19	5	-14
Cc1ccc(CNC(=S)Nc2cc(C(=O)O)ccc2C)cc1	-19	-4	0	3	-5	31*
Cc1cc(C)cc(NC(=O)C(=O)NCCCN2CCCC2=O)c1	5	-2	1	-17	11	-5
Oc1ccc(-c2nccs2)cc1	5	-3	1	-17	5	-15
